# Screening results from PubChem BioAssay.
# Rows were chosen to be rich in hits. Some 6.7% of all compounds tested hit in one or more screens of this group.
# C diff HTS: C. difficile growth inhibitors, primary screen, HTS. Clostridium difficile clinical isolate growth, OD600, 24 h; hits give low values. AID 1259249, 2017. 0.25% of 86,000 active. growth activity, negative = inhibition, % at 16 µg/mL (by protocol);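 active means mean growth activity at or below -80% and every replicate also at or below -80%; inconclusive means mean at or below -80% but some replicate above -80%; inactive means mean growth activity above -80%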
# Pf Dd2 growth: P. falciparum Dd2 growth inhibitors, primary screen, SYBR Green fluorescence, single dose replicates; activity change, % at 10 µM; 72 h; hits give low values; AID 1159554, 2015; 2.3% of 94,000 active; in the data active means activity change below about -80%; inconclusive means no clear call, values can overlap the other calls
# T cruzi growth-1: T. cruzi intracellular proliferation inhibitors, primary screen, cell-based, beta-gal Tulahuen parasites, NIH3T3 host, luminescence. T. cruzi beta-gal in NIH3T3, GalScreen luminescence, 90 h. inhibition, % at 8.34 µM. 5.9% of 77,000 active;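 active means mean inhibition above about 93%, with at least 55% of replicates each passing it, limit read from the data, passing the limit was not always enough; inconclusive means only one of those two conditions holds; inactive means neither condition holds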
# T cruzi growth-2: T. cruzi intracellular proliferation inhibitors, confirmation, cell-based, NIH3T3 host, beta-gal parasite, luminescence, cherry-pick; inhibition, % at 8.35 µM; 72% of 5,600 active; shares compounds with T cruzi growth-1; T. cruzi beta-gal in NIH3T3, GalScreen luminescence, 90 h;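 active means mean replicate inhibition above about 95% and at least 55% of replicates individually reaching it, limit read from the data; inconclusive means only one of the two criteria is met; inactive means neither criterion is met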
# T cruzi growth-3: inhibitors of intracellular T. cruzi replication, confirmation, NIH3T3 host cells, beta-gal parasites, cherry-pick, set 2; T. cruzi beta-gal in NIH3T3, GalScreen luminescence, 90 h; 21% of 5,600 active; AID 651740, 2012; inhibition, % at 2.09 µM; shares compounds with T cruzi growth-1;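 active means mean inhibition above about 95%, with at least 55% of replicates also reaching it, limit read from the data; inconclusive means meets just one of the two conditions; inactive means meets neither condition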
# 3T3 cytotox: cytotoxicity in mouse NIH/3T3 fibroblasts, confirmation, cytotoxicity control for T. cruzi proliferation inhibitor project, cell-based, cherry-pick, single point; shares compounds with T cruzi growth-1; NIH/3T3 viability, CellTiter-Glo ATP luminescence, 90 h; cytotoxicity (signal decrease), % at 8.35 µM; 14% of 5,600 active;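 active means mean signal decrease across replicates above about 35% based on untreated-well scatter, with enough replicates individually passing, limit read from the data; inconclusive means no rule stated though some were filed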
# NIH3T3 tox 2: NIH/3T3 fibroblast cytotoxicity, confirmation, cytotoxicity control, cell-based, cherry-pick, single point, set 2; shares compounds with T cruzi growth-1; NIH/3T3 viability, CellTiter-Glo ATP luminescence, 90 h; inhibition, % at 24.9 µM; 56% of 5,600 active;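 active means mean loss of cell viability signal at or above a set limit, and enough replicates individually reaching it; inconclusive means meets only the mean limit or only the replicate share; inactive means meets neither condition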
# A number is an active result; - = inactive; ? = inconclusive; . = no result given; ! = not active in a repeat.
SMILES,C diff HTS,Pf Dd2 growth,T cruzi growth-1,T cruzi growth-2,T cruzi growth-3,3T3 cytotox,NIH3T3 tox 2
CC(=O)N(C)C[C@@H]1Oc2cc(C#CCC3CCCC3)ccc2S(=O)(=O)N([C@@H](C)CO)C[C@@H]1C,-,-,-,.,.,.,.
CC=Cc1ccc2n(c1=O)C[C@@H]1[C@@H](CO)[C@H](C(=O)NCC3CC3)N(CCC(F)(F)F)[C@H]21 (mixture of isomers),-,-,111.4,-,-,-,-
CCC(=O)N1[C@@H](CO)[C@@H](c2ccc(-c3cccnc3)cc2)[C@@H]1CN(CC)C(C)=O,-,-,97.7,-,-,-,-
C[C@H](CO)N1C[C@H](C)[C@@H](CN(C)C(=O)Nc2ccc(F)cc2)OCCCC[C@H](C)Oc2ccc(NC(=O)NC3CCCCC3)cc2C1=O,-,-,?,108.9,-,-,-
N#C[C@H]1[C@@H](c2ccc(-c3ccccc3)cc2)[C@H](CO)N1C(=O)Cc1ccccc1,-,-,104.4,110.3,-,-,31.5
N#C[C@@H]1[C@@H](c2ccc(C#Cc3cccnc3)cc2)[C@@H](CO)N1C(=O)C1CCC1,-,-,-,.,.,.,.
C[C@H](CO)N1C[C@H](C)[C@@H](CN(C)Cc2ccc3c(c2)OCCO3)OCc2cn(nn2)CCCC1=O,-,-,-,.,.,.,.
C[C@H](CO)N1C[C@H](C)[C@H](CN(C)C(=O)Nc2ccc(C(F)(F)F)cc2)Oc2cc(-c3ccncc3)ccc2S1(=O)=O,-,-,-,.,.,.,.
C[C@@H]1CN([C@@H](C)CO)S(=O)(=O)c2ccc(C#CCN(C)C)cc2O[C@@H]1CN(C)Cc1cccnc1,-,-,?,99,-,-,48
COc1cccc(CNC(=O)c2cc3c(c(-c4cccc(-c5cccc(C#N)c5)c4)n2)[C@H](CCO)N([S@@](=O)C(C)(C)C)C3)c1,.,-,-,.,.,.,.
OC[C@@H]1[C@H](c2ccc(-c3ccccc3F)cc2)[C@H]2CN(Cc3ccncc3)CCCCN12,-,-,106.7,-,-,45.8,102.9
O=C(C[C@@H]1C[C@@H]2c3cc(NC(=O)c4cccnc4)ccc3O[C@@H]2[C@H](CO)O1)NC1CCCC1,-,-,.,.,.,.,.
O=C(Nc1cccc(F)c1)N1CCCCN2[C@@H](CO)[C@@H](c3ccc(C#Cc4cccnc4)cc3)[C@@H]2C1,-,-,100,106,100,59,103
C[C@@H](O)C#Cc1ccc2c(c1)O[C@H](CN(C)Cc1ccccn1)[C@@H](C)CN([C@@H](C)CO)S2(=O)=O,-,-,-,.,.,.,.
COc1ccc(NC(=O)N(C)C[C@@H]2OCCCC[C@H](C)Oc3ccc(N(C)C)cc3C(=O)N([C@H](C)CO)C[C@@H]2C)cc1,-,-,-,.,.,.,.
COCC#Cc1ccc2c(c1)O[C@@H](CN(C)Cc1ccccc1F)[C@H](C)CN([C@@H](C)CO)S2(=O)=O,-,-,-,.,.,.,.
N#C[C@@H]1[C@H](c2ccccc2)[C@@H](CO)N1C(=O)c1cc(Cl)cc(Cl)c1,-,-,-,.,.,.,.
COc1ccc(CNC(=O)C[C@@H]2C[C@@H]3c4cc(NC(=O)CN(C)C)ccc4O[C@@H]3[C@@H](CO)O2)cc1,-,-,-,.,.,.,.
C[C@@H]1CCCCO[C@H](CN(C)CC2CCCCC2)[C@H](C)CN([C@H](C)CO)C(=O)c2cc(NC(=O)c3ccccc3)ccc2O1,-,-,118,114,-,-,105
O=C(Nc1cccc(F)c1)N1CCCCN2[C@@H](CO)[C@@H](c3ccc(C#Cc4ccccc4)cc3)[C@@H]2C1,-,-,-,.,.,.,.
CC(C)c1cn(CC[C@@H]2CC[C@@H](NC(=O)C3CC3)[C@@H](CO)O2)nn1,.,-,-,.,.,.,.
COc1ccc(NC(=O)N(C)C[C@H]2OCCCC[C@@H](C)Oc3ccc(N(C)C)cc3C(=O)N([C@H](C)CO)C[C@@H]2C)cc1,-,-,105.2!,-,-,-,34.0
O=C(N[C@H]1C=C[C@H](CC(=O)N2CCN(c3ccccc3)CC2)O[C@@H]1CO)c1ccccc1,-,-,-,.,.,.,.
C[C@@H]1CN([C@H](C)CO)C(=O)Cc2cc(NS(=O)(=O)c3ccccc3)ccc2O[C@@H]1CN(C)Cc1ccc(-c2ccccc2)cc1,-,-,-,.,.,.,.
C[C@H]1CCCCO[C@@H](CN(C)S(=O)(=O)c2ccc(Cl)cc2)[C@@H](C)CN([C@@H](C)CO)C(=O)c2cc(NS(=O)(=O)c3ccc(F)cc3)ccc2O1,-,-,102,105,110,-,-
SMILES,C diff HTS,Pf Dd2 growth,T cruzi growth-1,T cruzi growth-2,T cruzi growth-3,3T3 cytotox,NIH3T3 tox 2
C[C@@H]1CCCCO[C@@H](CN(C)Cc2ccc3c(c2)OCO3)[C@@H](C)CN([C@H](C)CO)C(=O)c2cc(NS(=O)(=O)c3ccc(Cl)cc3)ccc2O1,.,-,-,.,.,.,.
COc1ccccc1C#Cc1ccc([C@@H]2[C@H]3CN(S(C)(=O)=O)CCCCN3[C@H]2CO)cc1,-,-,-,.,.,.,.
C[C@H]1CN([C@@H](C)CO)C(=O)Cc2cc(NC(=O)Nc3cccc4ccccc34)ccc2O[C@H]1CN(C)C,-,-,.,.,.,.,.
O=S(=O)(c1ccccc1)N1CC[C@H]2[C@H](CO)Nc3ccc(-c4ccccc4F)cc3[C@H]21,-,-,101.7,101.5,-,59.3,67.3
CC(C)CC#Cc1cnc2c(c1)C(=O)N([C@@H](C)CO)C[C@@H](C)[C@H](CN(C)S(=O)(=O)c1ccccc1)O2,-,-,-,.,.,.,.
Cc1noc(C)c1NC(=O)N1C[C@H](O)COC[C@H]2O[C@H](CC(=O)NCC3CC3)CC[C@@H]21,-,.,-,.,.,.,.
CCCN(C)C[C@H]1Oc2cc(C#CC3CCCCC3)ccc2S(=O)(=O)N([C@@H](C)CO)C[C@@H]1C,-,-,-,.,.,.,.
C[C@H]1CN([C@@H](C)CO)S(=O)(=O)c2ccc(-c3cccnc3)cc2O[C@H]1CN(C)Cc1cncnc1,-,-,-,.,.,.,.
N#C[C@H]1[C@H](c2ccc(C#Cc3ccc(F)cc3)cc2)[C@H](CO)N1C(=O)Nc1ccc(F)cc1,-,-,-,.,.,.,.
COc1cccc(S(=O)(=O)N(C)C[C@@H]2Oc3ncc(C#Cc4ccc(C(F)(F)F)cc4)cc3C(=O)N([C@H](C)CO)C[C@@H]2C)c1,-,-,103,96,113,-,31
C[C@@H]1CN([C@H](C)CO)S(=O)(=O)c2ccc(C#CC3CC3)cc2O[C@@H]1CN(C)CC1CCOCC1,-,-,-,.,.,.,.
C[C@@H]1CN([C@@H](C)CO)S(=O)(=O)c2ccc(-c3ccc(C(=O)N(C)C)cc3)cc2O[C@H]1CN(C)C(=O)C1CCC1,-,-,-,.,.,.,.
C[C@@H]1CN([C@H](C)CO)C(=O)c2cc(NS(=O)(=O)c3ccc(F)cc3)ccc2O[C@H]1CN(C)Cc1ccccc1,-,-,-,.,.,.,.
Cc1ccc(S(=O)(=O)N2CC[C@@H]3[C@H](CO)Nc4ccc(-c5ccccc5F)cc4[C@@H]32)cc1,-,-,111.9,101.7,110.3,40.4,59.9
